# Test results from PubChem BioAssay AID504834 (National Center for Advancing Translational Sciences (NCATS), 2011).
# Among all 320,000 compounds or so, about 22,000 (6.9%) were called active. Roughly 27% stayed inconclusive and do not appear here. The call rests on the fitted dose curve; in most records, active means well fitted inhibition curve with a large enough effect; inconclusive means small, poorly fitted or top-dose-only effect, or another doubt; inactive means no such curve, though single readings can be large or run the other way. The entries come from a sample that favours actives as a whole. Where a call stands in place of a potency, no number is given.
# Test: Primary qHTS for delayed death inhibitors of the malarial parasite plastid, 96 hour incubation
# Conditions: P. falciparum luciferase reporter growth; series mostly up to 28.7 µM
# From the text: The goal of this screen is to discover new antimalarial compounds that act by inhibiting the development of the apicoplast in the malarial parasite Plasmodium falciparum. The biochemical processes that make this organelle essential for erythrocytic stage parasites are not well understood. However, antibiotics such as azithromycin and tetracycline, which target the apicoplast translational machinery, have a potent antimalarial effect.
# We have developed a cell-based assay that measures parasite growth based on the expression of an integrated copy of a firefly luciferase reporter. To detect small molecules that cause this "delayed death" phenotype, erythrocytes infected with the luciferase-expressing parasites were incubated with compounds for either one or two generations, corresponding to 48 and 96 hours, respectively. Compounds that inhibit parasite growth in the second generation, but not the first, should be enriched in antimalarials that target the apicoplast. Growth inhibition is detected by a decrease in luciferase activity.
# Assay Provider: David Fidock and Eric Ekland, Columbia University
# Keywords: NIH Roadmap, MLPCN, MLI, MLSMR, qHTS, NCGC, qHTS, malaria, luciferase, viability
# Four microliters of infected erythrocytes (2% hematocrit, 0.05% parasitemia final concentration) in culture medium were dispensed and the plates incubated for 96 hours at 37 C in 5% CO2. Two microliters of luciferase detection reagent was added and luminescence was detected by a ViewLux (PerkinElmer) reader.
# Potency means the concentration at half of the fitted maximal effect.
row,Compound,Potency
1,CCCSc1nc2sc3c(c2c(=O)n1-c1ccc(OC)cc1)CCN(C)C3,4.65 µM (active)
2,COc1ccc2[nH]c(=O)c(C3c4cc(OC)c(OC)cc4CCN3C(=O)c3ccco3)cc2c1 (stereo not given),inactive
3,CCn1c(SCC(=O)Nc2ccc(C)cc2)nc2nc3c(cc2c1=O)CCCC3,14.7 µM (active)
4,COc1ccc(Cc2nnc(SCC(=O)Nc3ccc(C)c(Cl)c3)[nH]c2=O)cc1,inactive
5,COc1ccc(NC(=O)C2CCCN(S(=O)(=O)c3cccc4cccnc34)C2)cc1OC (stereo not given),10.4 µM (active)
6,CCOc1ccc(NC(=S)N2CCC(N(C)CC3CCCO3)CC2)cc1 (stereo not given),11.7 µM (active)
7,COc1ccc(S(=O)(=O)NCCc2c[nH]c3ccccc23)cc1OC,inactive
8,Cc1cc2ncn(CCCCOc3ccccc3)c2cc1C,14.7 µM (active)
9,CCN1CCN(c2nc3c(c(=O)[nH]2)CCC3)CC1,inactive
10,O=C(CCc1nc(-c2ccccc2)no1)Nc1cccc(C(=O)NC2CC2)c1,inactive
11,CCN1CCCC1CNC(=O)c1cc2cc(OC)c(OC)cc2[nH]1 (stereo not given),inactive
12,CC(=O)Nc1ccc(Nc2cc(C)nc(Nc3ccc(NC(C)=O)cc3)n2)cc1,2.94 µM (active)
13,CN(Cc1cccs1)C(=O)CN1C(=O)c2ccccc2S1(=O)=O,inactive
14,CC(=O)NC(Cc1c[nH]c2ccccc12)C(=O)NCCc1ccccc1 (stereo not given),inactive
15,COc1cccc(C(C(=O)NC2CCCC2)N(C(=O)c2ccco2)c2cccc(C(C)=O)c2)c1OC (stereo not given),inactive
16,Oc1ccc(Br)cc1/C=N/Nc1ccccn1,inactive
17,COc1ccc(C(C(=O)NC(C)(C)C)N(Cc2ccc(F)cc2)C(=O)CCC(=O)Nc2cc(C)on2)cc1 (stereo not given),inactive
18,CC(C)N(Cc1nnc(-c2ccc(Cl)cc2)o1)C(=O)C1=COCCO1,inactive
19,CN(C(=O)COC(=O)CNC(=O)C12CC3CC(CC(C3)C1)C2)c1ccccc1,inactive
20,CCOc1ccc(-c2n[nH]c(C)c2-c2ccccn2)c(O)c1,inactive
21,CCOC(=O)Cn1c(=O)n(Cc2ccc(OC)cc2)c(=O)c2cccnc21,inactive
22,O=c1c(-c2cccc(Cl)c2)c[nH]n1-c1ccccc1,7.38 µM (active)
23,Cc1ccc(Cn2c(SCC(=O)N/N=C/c3ccccc3OCC(=O)O)nc3ccccc32)cc1,inactive
24,S=C(NCCc1ccccc1)NCC1CCCO1 (stereo not given),inactive
25,Cc1nc2ccccc2c(=O)n1Cc1ccc([N+](=O)[O-])cc1,inactive

row,Compound,Potency
1,C/C(CC(=O)NCc1ccc(Cl)cc1)=N\NC(=O)COc1ccc(C)cc1Br,inactive
2,Cc1ccc(S(=O)(=O)N2CCC(C(=O)NCC3CCCO3)CC2)cc1 (stereo not given),inactive
3,COc1ccc(OC)c(S(=O)(=O)N2CCCC(C(=O)NCCc3ccccc3)C2)c1 (stereo not given),inactive
4,CCc1nn(CC(=O)N2CCN(CC)CC2)c(=O)c2cccn12,inactive
5,CCOC(=O)Cc1csc(NC(=O)CSc2nc(C)cc(=O)[nH]2)n1,inactive
6,O=C(C1CCN(Cc2ccc(Cl)cc2)CC1)N1CCN(Cc2ccc3c(c2)OCO3)CC1,inactive
7,CCCNC(=O)c1ccccc1NC(=O)CSCc1ccc(OC)cc1,inactive
8,O=C(Cn1nc(Cc2cccnc2)c2ccccc2c1=O)NCC1CCCO1 (stereo not given),9.28 µM (active)
9,O=C(CC1N=C2c3ccccc3N=C(SCc3ccccc3Cl)N2C1=O)NCc1ccco1 (stereo not given),inactive
10,COC(=O)c1c(NC(=O)c2ccccc2F)sc2c1C(C(=O)OC)CC2 (stereo not given),inactive
11,CCc1ccccc1NC(=O)CCOc1ccccc1,inactive
12,CCOC(=O)N1CCN(C(=O)c2ccccc2N(Cc2ccccc2)S(=O)(=O)c2ccc(OC)cc2)CC1,inactive
13,Cc1sc(NC(=O)C2=COCCO2)c(C#N)c1C,inactive
14,CCOc1ccccc1NC(=O)Cn1ncc2ccc([N+](=O)[O-])cc21,inactive
15,Cc1ccc(S(=O)(=O)NNC(=O)/C=C/c2cccc(F)c2)cc1,inactive
16,CN(C(=O)CN1C(=O)CCSc2ccc(S(=O)(=O)N3CCCC3)cc21)c1ccccc1,inactive
17,CCOC(=O)C1(Cc2ccc(O)cc2)NC(c2ccccc2F)C2C(=O)N(C)C(=O)C21 (stereo not given),inactive
18,CCOC(=O)N1CCC(NC(=O)CCc2ccccc2)CC1,inactive
19,O=C(CSc1nnc(-c2ccccc2)o1)N1CCOCC1,inactive
20,CN1C(=O)C2(OCCCO2)c2cc(Cl)ccc21,inactive
21,Cc1ccc(CCN2CC(C(=O)NCCc3ccccc3)CC2=O)cc1 (stereo not given),inactive
22,O=C(C1CCCN(S(=O)(=O)c2ccc([N+](=O)[O-])cc2)C1)N1CCCCC1 (stereo not given),inactive
23,O=C(c1ccncc1)N1CCN(S(=O)(=O)c2cccc([N+](=O)[O-])c2)CC1,inactive
24,COc1ccc(CNC(=O)c2cc(C(=O)C3CC3)c[nH]2)cc1,inactive
25,CC(=O)c1nc2ccccc2n1Cc1ccccc1,inactive

row,Compound,Potency
1,CCOC(=O)N1CCN(C(=S)Nc2ccc(C)cc2C)CC1,inactive
2,CCC(C)N1CC(=O)N2Cc3[nH]c4ccccc4c3C[C@H]2C1=O (stereo not given in full),inactive
3,O=C(C1=C[C@H](c2coc3ccccc3c2=O)C[C@H](OCc2ccc(CO)cc2)O1)N1CCN(Cc2ccccc2)CC1,5.86 µM (active)
4,Cc1ccc(NC(=O)Nc2cc(-c3ccccc3)nn2C)cc1Cl,inactive
5,Cn1c(=O)c2c(nc(N3CCCCCC3)n2CC(O)COc2ccc(Cl)cc2)n(C)c1=O (stereo not given),inactive
6,Cc1ccc(OCC(=O)Nc2ccccc2C(=O)NC2CC2)cc1,inactive
7,c1ccc(C2=Nc3cccc4cccc(c34)N2)cc1,11.7 µM (active)
8,C[C@H]1CCC(=O)N([C@H](CSc2ccccc2)Cc2ccccc2)CC1,11.7 µM (active)
9,CCc1cc(C(=O)Nc2nnc(C3CC3)s2)sc1C,inactive
10,Cc1cccc(NC(=O)c2cc([N+](=O)[O-])ccc2N2CCN(C)CC2)c1,inactive
11,Cc1ccc(-n2c(SCC(=O)N3CCC(C(=O)O)CC3)nc3ccccc3c2=O)cc1C,inactive
12,COC(=O)c1ccc(COC(=O)c2c(C)nn(Cc3ccccc3Cl)c2Cl)o1,inactive
13,CCCCN(CC)C(=O)c1ccc2c(c1)OCO2,inactive
14,CC1CCCCN1S(=O)(=O)c1ccc(C(=O)Nc2nnc(-c3cccs3)o2)cc1 (stereo not given),inactive
15,Cc1ccc2c(c1)C(c1ccccc1)N(C(=O)c1ccc(F)cc1)CC(=O)N2 (stereo not given),inactive
16,Cn1ccc(=NC=C(C#N)C#N)c2ccccc21,inactive
17,O=C(COC(=O)c1ccccn1)NNC(=O)c1ccc([N+](=O)[O-])cc1,inactive
18,Cc1cc(NC(=O)c2ccccc2C)no1,inactive
19,COc1ccc(CNC(=O)c2cc(=O)c3c(C)cc(C)cc3o2)cc1,inactive
20,Cc1cc(C)c(S(=O)(=O)c2ccc(F)cc2C)c(=O)[nH]1,inactive
21,CCOC(=O)C1=C(C)NC(=O)N(C(C)=O)C1c1ccc(Cl)cc1 (stereo not given),4.15 µM (active)
22,CCN(CC(=O)NCCc1ccccc1)S(=O)(=O)c1ccc(C)cc1,inactive
23,CCOc1cc(C2C(C(=O)c3ccco3)=C(O)C(=O)N2Cc2ccccc2)ccc1O (stereo not given),inactive
24,COc1cccc(-c2nnc(NC(=O)c3ccc(S(=O)(=O)N(CC(C)C)CC(C)C)cc3)o2)c1,1.65 µM (active)
25,CCC(=O)Nc1ccc2c(c1)nc(CCN1CCN(c3ccccn3)CC1)n2C,inactive

row,Compound,Potency
1,COc1ccc(NC(=O)CSc2nncc(=O)n2N)cc1OC,inactive
2,CCS(=O)(=O)N1Cc2ccccc2CC1C(=O)Nc1ccc(OC)cc1OC (stereo not given),inactive
3,CCOc1ccc(N/C=C/C(=O)c2ccccc2)cc1,inactive
4,COC(=O)c1cccc(N(C(=O)CNC(=O)c2cccs2)C(C(=O)NCC2CCCO2)c2ccc(OC)c(OC)c2)c1 (stereo not given),inactive
5,Cc1nc2nc(SCC(=O)Nc3cccc(F)c3)[nH]c2cc1Br,inactive
6,CCOC(=O)c1ccc(NC(=O)CSc2ncccn2)cc1,inactive
7,C#CCOCCOCCOCCNc1nc(N2CCN(C(=O)[C@H](CCCCN)n3cc([C@@H](N)C(C)CC)nn3)CC2)nc(N2CCN(C(=O)[C@H](Cc3ccc(O)cc3)n3cc([C@@H](N)C(C)CC)nn3)CC2)n1 (stereo not given in full),inactive
8,COc1cc(/C=C/C(=O)O)cc(S(=O)(=O)Nc2ccccc2C(=O)NCCc2ccccc2)c1OC,inactive
9,O=S(=O)(NCCc1ccc(F)cc1)c1cccc2cccnc12,inactive
10,COc1ccc(C(=O)NCC(=O)N/N=C/c2cccnc2)cc1,inactive
11,O=C(Nc1ccc2oc(-c3ccc4ccccc4c3)nc2c1)c1cccs1,4.65 µM (active)
12,COc1cccc(OC)c1C(=O)N1CCN(Cc2cccnc2)CC1,inactive
13,CCOC(=O)C1CCN(C(=O)C2CCN(S(=O)(=O)c3c(C)noc3C)CC2)CC1,4.15 µM (active)
14,COc1ccc(Cn2c(-c3ccc(Cl)cc3)c[n+]3ccccc23)cc1,0.117 µM (active)
15,CCOc1ccc(C(CCc2ccccc2)NC(=O)c2ccc(OC)c(OC)c2)cc1OCC (stereo not given),0.233 µM (active)
16,O=C(c1ccc(Cn2cc([N+](=O)[O-])cn2)o1)N1CCCC1,inactive
17,CCOC(=O)C1=C(C)Nc2sc(C(=O)c3ccc(Br)cc3)c(N)c2C1c1ccc(C(=O)OC)cc1 (stereo not given),6.57 µM (active)
18,Cc1nn(Cc2ccccc2Cl)c(Cl)c1C(=O)OC(C(=O)NC(N)=O)C(C)C (stereo not given),13.1 µM (active)
19,COc1ccc(OCC(=O)NNC(=O)c2ccc(-c3ccccc3)cc2)cc1,inactive
20,CC(=O)Nc1ccc(OCC(O)CN2CCN(c3ccccc3Cl)CC2)cc1 (stereo not given),3.7 µM (active)
21,CCOc1ccc(N(C(=O)c2snc(C(N)=O)c2N)C(C(=O)NCC2CCCO2)c2c[nH]c3ccccc23)cc1 (stereo not given),inactive
22,COCCCN(C(=O)CSCc1ccc(C)cc1)c1c(N)n(Cc2ccccc2)c(=O)[nH]c1=O,inactive
23,CC(=O)c1ccc(NC(=O)CCc2nnc3ccc(NCc4ccco4)nn23)cc1,inactive
24,COc1cc(NC(=S)N2CCCC(C)C2)c(OC)cc1Cl (stereo not given),inactive
25,Cc1cc(=O)oc2cc(OC(C)C(=O)Nc3ccc(N4CCOCC4)cc3)ccc12 (stereo not given),inactive
